Test results published in the supplement of paper PMC6897291.

Key:
[1] = tested on: U-2932; experiment: growth inhibition by drug alone (1 - RLU/untreated control) (fraction); higher = stronger inhibition; details: 177Lu-lilotomab satetraxetan 0 ug/ml
How it was run: (§1)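 Compound doses on the pre-printed Selleck Cambridge Cancer Compound library plates were 10/100 nM for RIVA cells and 10/1,000 nM for U-2932 cells, seeded at 3,000 cells/well. Before seeding, cells were washed after 18 h with or without a radiolabelled anti-CD37 antibody conjugate (~600 MBq/mg; 0.5 µg/ml RIVA, 1 µg/ml U-2932). Growth inhibition was derived from RealTime-Glo luminescence relative to untreated no-drug control wells. Readings were taken daily starting on day 3, each after 1 h at 37°C, and each well's RLU was divided by the mean of 48 such wells per plate and subtracted from 1.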

[2] = tested on: RIVA; experiment: as above; details: 177Lu-lilotomab satetraxetan 0 ug/ml
How it was run: as §1

[3] = tested on: U-2932; experiment: growth inhibition by drug plus 177Lu-lilotomab satetraxetan (1 - RLU/untreated control) (fraction); higher = stronger inhibition; details: 177Lu-lilotomab satetraxetan 1 ug/ml
How it was run: as §1

[4] = tested on: RIVA; experiment: as above; details: 177Lu-lilotomab satetraxetan 0.5 ug/ml
How it was run: as §1

SMILES | growth inhibition by drug alone ([1]; 10 nM, time (day): 3) | growth inhibition by drug alone ([1]; 10 nM, time (day): 4) | growth inhibition by drug alone ([1]; 10 nM, time (day): 5) | growth inhibition by drug alone ([1]; 10 nM, time (day): 6) | growth inhibition by drug alone ([1]; 1000 nM, time (day): 3) | growth inhibition by drug alone ([1]; 1000 nM, time (day): 4) | growth inhibition by drug alone ([1]; 1000 nM, time (day): 5) | growth inhibition by drug alone ([1]; 1000 nM, time (day): 6) | growth inhibition by drug alone ([2]; 10 nM, time (day): 3) | growth inhibition by drug alone ([2]; 10 nM, time (day): 4) | growth inhibition by drug alone ([2]; 10 nM, time (day): 5) | growth inhibition by drug alone ([2]; 10 nM, time (day): 6) | growth inhibition by drug alone ([2]; 100 nM, time (day): 3) | growth inhibition by drug alone ([2]; 100 nM, time (day): 4) | growth inhibition by drug alone ([2]; 100 nM, time (day): 5) | growth inhibition by drug alone ([2]; 100 nM, time (day): 6) | growth inhibition by drug plus 177Lu-lilotomab satetraxetan ([3]; 10 nM, time (day): 3) | growth inhibition by drug plus 177Lu-lilotomab satetraxetan ([3]; 10 nM, time (day): 4) | growth inhibition by drug plus 177Lu-lilotomab satetraxetan ([3]; 10 nM, time (day): 5) | growth inhibition by drug plus 177Lu-lilotomab satetraxetan ([3]; 10 nM, time (day): 6) | growth inhibition by drug plus 177Lu-lilotomab satetraxetan ([3]; 1000 nM, time (day): 3) | growth inhibition by drug plus 177Lu-lilotomab satetraxetan ([3]; 1000 nM, time (day): 4) | growth inhibition by drug plus 177Lu-lilotomab satetraxetan ([3]; 1000 nM, time (day): 5) | growth inhibition by drug plus 177Lu-lilotomab satetraxetan ([3]; 1000 nM, time (day): 6) | growth inhibition by drug plus 177Lu-lilotomab satetraxetan ([4]; 10 nM, time (day): 3) | growth inhibition by drug plus 177Lu-lilotomab satetraxetan ([4]; 10 nM, time (day): 4) | growth inhibition by drug plus 177Lu-lilotomab satetraxetan ([4]; 10 nM, time (day): 5) | growth inhibition by drug plus 177Lu-lilotomab satetraxetan ([4]; 10 nM, time (day): 6) | growth inhibition by drug plus 177Lu-lilotomab satetraxetan ([4]; 100 nM, time (day): 3) | growth inhibition by drug plus 177Lu-lilotomab satetraxetan ([4]; 100 nM, time (day): 4) | growth inhibition by drug plus 177Lu-lilotomab satetraxetan ([4]; 100 nM, time (day): 5) | growth inhibition by drug plus 177Lu-lilotomab satetraxetan ([4]; 100 nM, time (day): 6)
CS(=O)(=O)c1cccc(CNc2nc(Nc3ccc4c(c3)CCC(=O)N4)ncc2C(F)(F)F)c1 | 0.0502 | 0.00856 | -0.0018 | 0.0705 | -0.0504 | -0.0365 | -0.0145 | 0.085 | -0.0802 | -0.0828 | -0.0817 | -0.0957 | -0.0969 | -0.126 | -0.181 | -0.218 | -0.0177 | 0.0519 | 0.101 | 0.199 | 0.0169 | 0.0857 | 0.144 | 0.314 | 0.467 | 0.549 | 0.572 | 0.567 | 0.206 | 0.328 | 0.352 | 0.383
CCCS(=O)(=O)Nc1ccc(F)c(C(=O)c2c[nH]c3ncc(-c4ccc(Cl)cc4)cc23)c1F [Vemurafenib (PLX4032)] | 0.026 | -4.15e-06 | -0.0629 | -0.147 | -0.152 | -0.0928 | -0.16 | -0.291 | -0.0219 | -0.0744 | -0.165 | -0.55 | -0.231 | -0.206 | -0.219 | -0.345 | -0.0121 | 0.00305 | 0.0511 | 0.0873 | -0.143 | -0.047 | -0.0561 | 0.06 | 0.42 | 0.546 | 0.561 | 0.576 | 0.432 | 0.531 | 0.539 | 0.524
